# According to PubChem BioAssay (NCATS):
# Where “and” joins values, the source holds several entries; their conditions need not be identical. Equal values may be shown once. Records with an inconclusive call do not appear. Calls of active or inactive are those of the source. Calls come from the whole dose curve; as a rule, active = well fitted curve in the direction sought with a large enough effect in the signal ratio, with a control signal flat; inconclusive = small, poorly fitted or top-dose-only effect, or a change in a side signal; inactive = no such curve, though single readings can be large or run the other way; the % refers to the signal ratio.
# Target: Glucocorticoid receptor (Homo sapiens) (UniProt P04150)
# Sequence (P04150 whole entry, looked up): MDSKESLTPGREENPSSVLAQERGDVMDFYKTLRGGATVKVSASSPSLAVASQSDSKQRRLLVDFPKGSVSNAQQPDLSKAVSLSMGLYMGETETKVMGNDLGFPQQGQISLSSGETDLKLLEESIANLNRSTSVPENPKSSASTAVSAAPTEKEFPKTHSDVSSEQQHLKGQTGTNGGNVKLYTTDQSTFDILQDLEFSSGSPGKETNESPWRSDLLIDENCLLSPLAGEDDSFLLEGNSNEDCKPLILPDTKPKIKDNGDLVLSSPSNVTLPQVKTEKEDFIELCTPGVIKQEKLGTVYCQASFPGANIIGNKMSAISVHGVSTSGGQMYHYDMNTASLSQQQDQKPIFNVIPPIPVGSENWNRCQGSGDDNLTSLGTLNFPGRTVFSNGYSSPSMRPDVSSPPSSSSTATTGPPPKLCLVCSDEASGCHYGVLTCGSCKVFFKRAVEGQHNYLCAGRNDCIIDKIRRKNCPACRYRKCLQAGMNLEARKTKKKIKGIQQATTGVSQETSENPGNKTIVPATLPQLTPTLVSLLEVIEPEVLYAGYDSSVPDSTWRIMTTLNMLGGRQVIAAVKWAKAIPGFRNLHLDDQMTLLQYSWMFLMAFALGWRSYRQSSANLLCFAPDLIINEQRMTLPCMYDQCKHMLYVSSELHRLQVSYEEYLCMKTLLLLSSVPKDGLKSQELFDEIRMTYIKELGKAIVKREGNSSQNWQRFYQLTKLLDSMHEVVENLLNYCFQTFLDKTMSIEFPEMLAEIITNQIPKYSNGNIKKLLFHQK
# Assay: qHTS assay for small molecule agonists of glucocorticoid receptor signaling (AID 588532)
# Settings: HeLa MMTV-bla, beta-lactamase ratio, agonist, 18 h; active compounds read high; percent of dexamethasone control, DMSO zero
# Source text: NIH Chemical Genomics Center [NCGC] U.S. Environmental Protection Agency [EPA] National Institutes of Environmental Health Sciences [NIEHS] National Toxicology Program [NTP] NCGC Assay Overview The Glucocorticoid receptor (GR), a nuclear receptor subfamily member and its natural ligands includes […] etc. The GR is a validated drug target for inflammation. GR ligands such as dexamethasone are clinically available as anti-inflammatory drugs. Glucocorticoids implicate role in carbohydrate, protein and lipid metabolisms and programmed cell death. They are also a component of many chemotherapy regimens for the treatment of leukemias, lymphomas, and myelomas because of their role in the induction of apoptosis.
# NCGC Assay Protocol Summary Using a beta-lactamase reporter-gene under control of glucocorticoid response element (GRE), a cell-based assay [CellSensor MMTV-bla HeLa cell line assay developed by Invitrogen] was used to measure GR ligands signaling. CellSensor MMTV-bla HeLa cells were used with assay medium containing 1% charcoal/dextran treated FBS, 0.1 mM NEAA, 1 mM sodium pyruvate and 25mM HEPES. The assay was performed in clear bottom black Greiner 1536-well plates. Dexamethasone and Mifepristine were used in the screen as agonist and antagonist positive controls respectively. Library compounds were measured for their ability to stimulate the reporter gene activity. Compounds were screened in a titration series in 1536-well format. The fluorescence intensity (405 nm excitation, 460/530 nm emission) was measured using an EnVision plate reader. Data was normalized relative to Dexamethasone control (0.1 uM, 100%), and DMSO only wells (basal, 0%). Concentration-response titration points for each compound were fitted to the Hill equation yielding concentrations of half-maximal stimulation (EC50) and maximal response (efficacy) values. qHTS protocol for GR beta-lactamase assay in agonist mode [Step] [Parameter] [Value] [Description] 1. Reagent; 6 uL; 1500 cells/well 2. Incubation; 37 C for 3-5 hrs 3. Compounds; 23 nL; 0.59 nM to 92 uM 4. Controls (Dexamethasone); 23 nL, - One column with dose response, start 4.6uM, 1:3 dilutions in duplicates - Final concentrations of 0.1 uM and 2 nM in two columns 5. Incubation; 37 C for 18 hrs 6. Detection reagent; 1 uL of CCF4-dye 7. Incubation; RT for 2 hrs 8. Detection; Fluorescence; Envision plate reader
row,Structure (SMILES),activation
1,CC(=O)NS(=O)(=O)c1ccc(N)cc1,-1.25% (inactive)
2,O=C1C(c2[nH]c3ccccc3c2O)=Nc2ccccc21,5.37% (inactive)
3,O=C(OOC(=O)c1ccccc1)c1ccccc1,6.15% (inactive)
4,Cc1c(N(C)C)c(=O)n(-c2ccccc2)n1C,1.22% (inactive) and -3.75% (inactive)
5,CCCCCCCC(=O)OCC(COC(=O)CCCCCCC)OC(=O)CCCCCCC,2.19% (inactive)
6,Cc1cc(=O)[nH]c(=S)[nH]1,-0.999% (inactive)
7,COC(=O)c1ccc(O)cc1,15.6% (inactive)
8,O=C(c1ccccc1)C(O)c1ccccc1 (stereo unspecified),2.68% (inactive) and -5.31% (inactive)
9,CCCCCCCCCCCCCCCCCCO,-8.91% (inactive)
10,CC(=O)OCC(COC(C)=O)OC(C)=O,-5.82% (inactive)
11,CCCCOC(=O)c1ccc(N)cc1,-4.26% (inactive)
12,CC(=O)Nc1ccccc1,-0.909% (inactive)
13,CC(=O)Nc1ccc(C(=O)O)cc1,-0.936% (inactive)
14,Cc1c(C(=O)NCCO)[n+](=O)c2ccccc2n1[O-],0.345% (inactive)
15,CC1CC(OC(=O)c2ccccc2O)CC(C)(C)C1 (stereo unspecified),2.49% (inactive)
16,COc1ccc(O)cc1,-2.84% (inactive)
17,FC(F)(F)C(Cl)Br (stereo unspecified),-1.46% (inactive)
18,Cc1cc(C)nc(NS(=O)(=O)c2ccc(N)cc2)n1,5.22% (inactive) and 0.742% (inactive)
19,O=C(O)CCCCC1CCSS1 (stereo unspecified),-0.0197% (inactive) and 20% (inactive)
20,CCN(CC)C(=O)c1cccc(C)c1,-2.58% (inactive) and -6.82% (inactive)
21,Cc1ccc(C(C)C)c(O)c1,-10.5% (inactive)
